In the library only some 1.3% were active in any assay of this set; here they are far more common.
PrPC surface inh = inhibitors of human cell surface prion protein PrPC | actives 0.43% (n = 370,000) | inhibition, % at 13.8 µM | TR-FRET read-out | P04156; in the data active means inhibition above about 24%; further: 0% = median of the test wells and 100% = reference compound wells
PrP UTR inh = suppresses PrP 5' UTR mRNA reporter expression; AID 488862; inhibition, % (concentration not given with the values); cell-based PrP 5' UTR mRNA reporter, plate reader; actives 0.35% (n = 340,000); in the data active means inhibition above about 52%; further: 0 = median of the neutral control wells
3CLpro inhibitor = SARS-CoV 3CLpro protease inhibition | actives 0.14% (n = 290,000) | recombinant SARS-CoV 3CLpro, quenched FRET peptide cleavage | P0C6X7 | inhibition, % at 6 µM | AID 1706; in the data active means inhibition above about 12%
CCHF vOTU inh = CCHFV vOTU protease inhibition. Pep-AMC fluorescence. inhibition, % at 11.5 µM. actives 0.55% (n = 370,000). AID 651958; in the data active means inhibition above about 30%; further: 0% = vehicle wells with enzyme and 100% = no enzyme wells
PrPC TRFRET cf = confirmation of inhibitors of cell surface human prion protein; AID 743200; cell surface PrPC level, TR-FRET; shares compounds with PrPC surface inh; actives 65% (n = 1,500); inhibition, % at 13.8 µM; in the data active means inhibition above about 25%
LD9 tox = LD9 cell cytotoxicity, PrPc inhibitor counter-screen; actives 29% (n = 1,500); shares compounds with PrPC surface inh; inhibition, % at 13.8 µM; LD9 cells cytotoxicity, luminescence viability; in the data active means inhibition above about 9.5%
Active calls of the source: *; / = no result given.

SMILES | PrPC surface inh | PrP UTR inh | 3CLpro inhibitor | CCHF vOTU inh | PrPC TRFRET cf | LD9 tox
CC(=O)N1CCCc2cc(S(=O)(=O)N3CCCC(C(=O)Nc4cccc(F)c4)C3)ccc21 (stereo unspecified) | 36* | -11 | -8 | 7 | 24* | 11*
Cc1nnc(SCSc2nnc(C)s2)s1 | -2 | -23 | -1 | 13 | / | /
C=CCn1c(=NC(=O)c2cc(-c3cccs3)nc3ccccc23)sc2cc(S(N)(=O)=O)ccc21 | 2 | -27 | 7 | -17 | / | /
CSc1nc2c([nH]1)c(=S)n(C)c(=O)n2C | 34* | -7 | / | 11 | 0 | -1
CC(Sc1ncnc2ccccc12)C(=O)Nc1ccc2c(c1)OCCO2 (stereo unspecified) | 43* | -8 | 1 | -9 | 28* | 4
CN(C(=O)COc1ccccc1C(=O)NCCOc1ccccc1)c1ccccc1 | 80* | -28 | -2 | -1 | 83* | 95*
CC(O)(c1cccc(F)c1)c1nc(/C=C/c2ccccc2)cs1 (stereo unspecified) | 5 | / | / | 17 | / | /
CCOc1ccc(NC(=O)Nc2ccc(Cc3ccncc3)cc2)cc1 | 33* | 9 | -2 | -4 | 29* | 4
O=C(COc1ccc2ccccc2c1Br)Nc1cccnc1 | 48* | -18 | -1 | 0 | 68* | -3
CCCc1c(-c2ccc(F)cc2F)ncn1Cc1cccc(-c2ccccc2)c1 | 30* | / | / | 25 | 18 | 8
CCOc1ccc(C2c3[nH]c4ccccc4c3CCN2C(=O)Cn2cncn2)cc1 (stereo unspecified) | 37* | -10 | 3 | 3 | 34* | -6
Cc1cc(Br)c(OCc2ccc(C(=O)N/N=C/c3ccc[nH]3)cc2)c(Br)c1 | 26* | 36 | / | 6 | 52* | 65*
COc1cccc(-n2nc3c(=S)[nH]nc(C)c3c2C)c1 | 17 | -17 | -2 | 3 | / | /
Cc1cc2cc(CNC(=O)c3cccs3)ccc2n1C | 35* | -30 | -2 | 4 | 17 | 3
CN1CCC(=NNC(=O)c2cc(-c3ccc(Cl)cc3)n[nH]2)CC1 | -3 | -18 | -2 | 4 | / | /
CCC(=O)NC(c1ccc(C)cc1)c1ccc2cccnc2c1O (stereo unspecified) | 30* | 16 | -2 | -8 | 31* | 28*
Nc1ccc2nc3c(=O)n(CCc4ccccc4)c(=O)[nH]c3nc2c1 | -12 | / | -2 | 6 | / | /
CCCn1c(N)c(C(=O)CSc2nncs2)c(=O)[nH]c1=O | 55* | -17 | / | 1 | 67* | -5
CCCCCCCCN1C(=O)[C@@H](CC(=O)N2CCN(C(=O)C3CC3)CC2)C[C@@]2(C(=O)OC)C1=C[C@H](C(C)C)O[C@@H]2C1CC1 | -3 | / | / | 26 | / | /
O=C(NCc1ccco1)c1ccccc1 | -5 | -21 | 0 | 2 | / | /
CCOC(=O)N1CCC(NC(=O)CCC(=O)c2ccccc2)CC1 | -1 | -16 | 6 | -11 | / | /
C=Cc1cc2c(cc1O)CCC1C2CCC2(C)C(O)CCC12 (stereo unspecified) | 29* | -26 | / | -5 | 11 | -4
O=c1nc(N/N=C/c2ccccn2)cn[nH]1 | 25* | -9 | 2 | 1 | 23 | 9.5*
COC(=O)C1=C(c2cccc(OCc3ccccc3)c2)C[C@@H]2CC[C@H]1N2C(=O)NCc1ccc(C(C)(C)C)cc1 | 10 | -16 | / | 23 | / | /
COc1ccccc1NC(=S)NCc1ccc2c(c1)cc(C)n2C | 50* | -16 | 4 | 9 | 7 | -10
SMILES | PrPC surface inh | PrP UTR inh | 3CLpro inhibitor | CCHF vOTU inh | PrPC TRFRET cf | LD9 tox
CCOc1ccc(S(=O)(=O)N2CCN(C(=O)CN3C(=O)NC4(CCCC4)C3=O)CC2)cc1 | 1 | 7 | / | -3 | / | /
O=C(Nc1nc(-c2ccccn2)cs1)c1ccccc1-n1cnnn1 | 28* | 26 | 3 | 6 | 27* | 20*
O=S(=O)(NC1c2cccc3cccc(c23)C1N1CCN(CCO)CC1)c1ccccc1 (stereo unspecified) | 34* | -4 | -3 | -1 | 16 | 4
CC1=C(C(=O)N(C)C)CC(CC(=O)NC(c2ccccc2)c2ccccc2)C(=O)N1Cc1ccccc1 (stereo unspecified) | -6 | / | / | -1 | / | /
Cc1n[nH]c(=S)c2nn(-c3ccccc3F)c(C)c12 | 46* | 3 | -4 | 8 | 68* | 3
COCC(=O)Nc1cc(C)cn(Cc2cccc(C(F)(F)F)c2)c1=O | -10 | -12 | -6 | 6 | / | /
COc1ccccc1Oc1ccc2c(c1)C(=O)N(CC1CCCO1)C2=O (stereo unspecified) | 47* | -27 | -1 | -13 | 1 | -4
COc1ccc(CNC(=O)c2sc(=O)n(Cc3ccccc3C)c2C)cc1 | 2 | / | / | -2 | / | /
S=c1nc(C2CCCCC2)[nH]c2ccccc12 | 32* | -15 | 1 | -3 | 38* | -6
O=C(O)C(C(=O)/C=C/c1ccco1)=C1SCCS1 | -8 | -24 | -2 | 13 | / | /
Cc1cc(SCC(=O)NC2CCCC2)nc2ccccc12 | 28* | -2 | -4 | 16 | 39* | -3
CCOc1cc(S(=O)(=O)n2c(C)nc3ccccc32)ccc1F | 59* | 7 | 6 | 5 | 14 | -4
COc1ccccc1NS(=O)(=O)c1cccc(NC(=O)Nc2ccccc2)c1 | 20 | -14 | 9 | 7 | / | /
COc1cc(N2C(=O)NC3CC2(C)Oc2ccccc23)cc(OC)c1OC (stereo unspecified) | 33* | -13 | -2 | 4 | 3 | -7
COc1ccc(CNS(=O)(=O)c2ccc3c(c2)N(C)CCO3)cc1 | 8 | -33 | 2 | -7 | / | /
CCC(CC)NC(=O)COC(=O)c1ccc(OCc2ccc(C(C)=O)cc2OC)c(OC)c1 | -1 | -1 | -1 | 1 | / | /
CN1CCN(CCCCOc2ccccc2C=O)CC1 | 5 | -8 | -4 | -1 | / | /
COc1ccc(Cn2cccc(NC(=O)Nc3cccc(OC)c3)c2=O)cc1 | 25* | 12 | 2 | 0 | 29* | -7
O=C(O)CCC(=O)NNC(=O)COc1ccc2ccccc2c1Br | 46* | 6 | -3 | 2 | 85* | -1
Cc1ccnc(NC(=S)N2CCN(c3cccc(C(F)(F)F)c3)CC2)c1 | 14 | 2 | 2 | -3 | / | /
COc1ccc2cc([C@H](C)C(=O)N(C)Cc3ccccc3N3CCCC3)ccc2c1 | 6 | -18 | 6 | 5 | / | /

Compound activity as filed in PubChem.
